# Data reported in ChEMBL document CHEMBL1961873, “Compounds: GSK PKIS; Assays: Nanosyn kinase panel” (2012).
# Key:
# [1] = system: Epidermal growth factor receptor (Homo sapiens), P00533 [T790M]; conditions: at 1 µM
# [2] = system: Epidermal growth factor receptor (Homo sapiens), P00533 [L858R,T790M]; conditions: at 0.1 µM
# [3] = system: Epidermal growth factor receptor (Homo sapiens), P00533 [L858R,T790M]; conditions: at 1 µM
# [4] = target: Ephrin type-A receptor 2 (Homo sapiens) (UniProt P29317); conditions: at 0.1 µM
# Ephrin type-A receptor 2 (Homo sapiens), sequence (P29317 whole entry): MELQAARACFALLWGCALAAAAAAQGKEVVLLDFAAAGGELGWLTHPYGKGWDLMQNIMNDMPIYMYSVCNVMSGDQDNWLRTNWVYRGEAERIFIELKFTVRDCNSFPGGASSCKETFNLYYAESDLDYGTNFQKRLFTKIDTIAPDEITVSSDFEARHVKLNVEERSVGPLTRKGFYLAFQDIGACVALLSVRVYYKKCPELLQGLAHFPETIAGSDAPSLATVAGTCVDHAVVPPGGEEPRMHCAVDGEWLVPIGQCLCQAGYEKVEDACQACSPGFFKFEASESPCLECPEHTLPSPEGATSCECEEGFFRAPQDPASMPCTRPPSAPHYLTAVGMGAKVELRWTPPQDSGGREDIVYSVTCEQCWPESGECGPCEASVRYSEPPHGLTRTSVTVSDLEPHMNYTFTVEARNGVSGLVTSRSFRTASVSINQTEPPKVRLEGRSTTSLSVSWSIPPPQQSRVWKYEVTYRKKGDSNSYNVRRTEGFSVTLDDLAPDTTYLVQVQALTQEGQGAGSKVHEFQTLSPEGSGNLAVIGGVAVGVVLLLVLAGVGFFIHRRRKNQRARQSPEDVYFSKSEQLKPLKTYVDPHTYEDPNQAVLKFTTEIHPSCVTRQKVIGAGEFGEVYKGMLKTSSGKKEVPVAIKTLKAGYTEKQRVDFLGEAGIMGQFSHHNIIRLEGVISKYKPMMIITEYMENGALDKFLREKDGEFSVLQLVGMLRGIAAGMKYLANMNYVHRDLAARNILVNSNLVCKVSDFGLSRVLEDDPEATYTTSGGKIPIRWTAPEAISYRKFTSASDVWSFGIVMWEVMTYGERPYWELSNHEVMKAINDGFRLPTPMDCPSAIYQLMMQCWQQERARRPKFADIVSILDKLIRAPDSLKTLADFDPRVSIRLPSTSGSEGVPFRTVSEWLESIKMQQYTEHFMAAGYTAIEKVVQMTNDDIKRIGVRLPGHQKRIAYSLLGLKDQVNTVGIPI
# [5] = target: Ephrin type-A receptor 2 (Homo sapiens) (UniProt P29317); conditions: at 1 µM
# [6] = target: T1, Ephrin type-A receptor 3 (Homo sapiens) (UniProt P29320); conditions: at 0.1 µM
# T1 sequence (whole entry): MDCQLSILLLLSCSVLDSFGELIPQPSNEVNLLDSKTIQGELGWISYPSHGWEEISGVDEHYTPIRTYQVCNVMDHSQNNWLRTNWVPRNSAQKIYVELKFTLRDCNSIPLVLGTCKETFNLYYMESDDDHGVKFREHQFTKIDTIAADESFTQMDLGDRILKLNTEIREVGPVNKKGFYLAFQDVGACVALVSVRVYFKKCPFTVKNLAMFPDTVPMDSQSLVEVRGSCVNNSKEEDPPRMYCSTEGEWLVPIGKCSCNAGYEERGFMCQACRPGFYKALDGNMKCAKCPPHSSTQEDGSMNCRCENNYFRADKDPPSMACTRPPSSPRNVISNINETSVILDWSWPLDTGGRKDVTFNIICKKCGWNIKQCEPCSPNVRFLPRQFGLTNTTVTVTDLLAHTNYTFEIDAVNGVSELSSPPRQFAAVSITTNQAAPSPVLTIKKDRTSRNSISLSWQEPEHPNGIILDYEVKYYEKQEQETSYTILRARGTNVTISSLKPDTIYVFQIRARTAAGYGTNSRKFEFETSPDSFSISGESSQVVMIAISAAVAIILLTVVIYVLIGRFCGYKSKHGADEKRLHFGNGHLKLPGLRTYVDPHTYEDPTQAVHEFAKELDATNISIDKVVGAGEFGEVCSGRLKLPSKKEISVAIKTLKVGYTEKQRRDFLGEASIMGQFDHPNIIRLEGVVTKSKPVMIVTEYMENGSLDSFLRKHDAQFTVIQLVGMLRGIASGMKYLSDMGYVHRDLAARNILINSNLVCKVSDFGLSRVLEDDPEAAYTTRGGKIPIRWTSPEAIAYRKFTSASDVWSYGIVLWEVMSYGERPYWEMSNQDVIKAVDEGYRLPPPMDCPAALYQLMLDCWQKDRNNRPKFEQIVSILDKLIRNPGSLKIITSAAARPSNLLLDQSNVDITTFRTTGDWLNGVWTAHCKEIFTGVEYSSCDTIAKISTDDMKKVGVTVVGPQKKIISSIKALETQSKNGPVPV
# [7] = target: T1, Ephrin type-A receptor 3 (Homo sapiens); conditions: at 1 µM
# [8] = target: Ephrin type-A receptor 4 (Homo sapiens) (UniProt P54764); conditions: at 0.1 µM
# [9] = target: Ephrin type-A receptor 4 (Homo sapiens) (UniProt P54764); conditions: at 1 µM
# [10] = target: T2, Ephrin type-B receptor 2 (Homo sapiens) (UniProt P29323); conditions: at 0.1 µM
# T2 sequence (whole entry): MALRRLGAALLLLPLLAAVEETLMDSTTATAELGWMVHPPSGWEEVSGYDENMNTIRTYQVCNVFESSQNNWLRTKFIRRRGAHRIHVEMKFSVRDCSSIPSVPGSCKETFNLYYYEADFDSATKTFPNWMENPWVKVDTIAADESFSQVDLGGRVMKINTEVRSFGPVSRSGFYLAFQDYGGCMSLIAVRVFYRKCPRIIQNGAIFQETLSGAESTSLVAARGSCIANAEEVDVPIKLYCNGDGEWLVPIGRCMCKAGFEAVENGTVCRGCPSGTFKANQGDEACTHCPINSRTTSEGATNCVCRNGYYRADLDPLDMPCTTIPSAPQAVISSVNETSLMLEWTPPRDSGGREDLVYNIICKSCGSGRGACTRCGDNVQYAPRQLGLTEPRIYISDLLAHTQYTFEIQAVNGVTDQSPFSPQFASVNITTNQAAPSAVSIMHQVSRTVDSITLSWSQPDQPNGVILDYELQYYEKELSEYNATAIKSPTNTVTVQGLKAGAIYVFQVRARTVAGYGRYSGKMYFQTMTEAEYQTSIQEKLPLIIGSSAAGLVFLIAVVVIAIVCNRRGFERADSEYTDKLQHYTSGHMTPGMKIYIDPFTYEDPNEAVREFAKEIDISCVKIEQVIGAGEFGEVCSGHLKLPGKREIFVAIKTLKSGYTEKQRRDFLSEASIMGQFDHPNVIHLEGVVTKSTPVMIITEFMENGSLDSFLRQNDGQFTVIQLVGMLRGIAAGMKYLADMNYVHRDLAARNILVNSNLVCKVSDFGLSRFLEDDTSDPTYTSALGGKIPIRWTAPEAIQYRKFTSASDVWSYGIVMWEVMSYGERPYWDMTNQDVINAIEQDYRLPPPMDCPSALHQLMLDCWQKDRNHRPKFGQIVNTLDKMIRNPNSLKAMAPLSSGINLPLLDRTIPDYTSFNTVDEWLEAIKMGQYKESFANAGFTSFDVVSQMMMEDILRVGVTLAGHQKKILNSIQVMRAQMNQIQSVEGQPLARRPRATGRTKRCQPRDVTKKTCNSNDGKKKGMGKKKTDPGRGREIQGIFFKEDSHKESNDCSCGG
# [11] = target: T2, Ephrin type-B receptor 2 (Homo sapiens); conditions: at 1 µM
# [12] = target: T3, Ephrin type-B receptor 3 (Homo sapiens) (UniProt P54753); conditions: at 0.1 µM
# T3 sequence (whole entry): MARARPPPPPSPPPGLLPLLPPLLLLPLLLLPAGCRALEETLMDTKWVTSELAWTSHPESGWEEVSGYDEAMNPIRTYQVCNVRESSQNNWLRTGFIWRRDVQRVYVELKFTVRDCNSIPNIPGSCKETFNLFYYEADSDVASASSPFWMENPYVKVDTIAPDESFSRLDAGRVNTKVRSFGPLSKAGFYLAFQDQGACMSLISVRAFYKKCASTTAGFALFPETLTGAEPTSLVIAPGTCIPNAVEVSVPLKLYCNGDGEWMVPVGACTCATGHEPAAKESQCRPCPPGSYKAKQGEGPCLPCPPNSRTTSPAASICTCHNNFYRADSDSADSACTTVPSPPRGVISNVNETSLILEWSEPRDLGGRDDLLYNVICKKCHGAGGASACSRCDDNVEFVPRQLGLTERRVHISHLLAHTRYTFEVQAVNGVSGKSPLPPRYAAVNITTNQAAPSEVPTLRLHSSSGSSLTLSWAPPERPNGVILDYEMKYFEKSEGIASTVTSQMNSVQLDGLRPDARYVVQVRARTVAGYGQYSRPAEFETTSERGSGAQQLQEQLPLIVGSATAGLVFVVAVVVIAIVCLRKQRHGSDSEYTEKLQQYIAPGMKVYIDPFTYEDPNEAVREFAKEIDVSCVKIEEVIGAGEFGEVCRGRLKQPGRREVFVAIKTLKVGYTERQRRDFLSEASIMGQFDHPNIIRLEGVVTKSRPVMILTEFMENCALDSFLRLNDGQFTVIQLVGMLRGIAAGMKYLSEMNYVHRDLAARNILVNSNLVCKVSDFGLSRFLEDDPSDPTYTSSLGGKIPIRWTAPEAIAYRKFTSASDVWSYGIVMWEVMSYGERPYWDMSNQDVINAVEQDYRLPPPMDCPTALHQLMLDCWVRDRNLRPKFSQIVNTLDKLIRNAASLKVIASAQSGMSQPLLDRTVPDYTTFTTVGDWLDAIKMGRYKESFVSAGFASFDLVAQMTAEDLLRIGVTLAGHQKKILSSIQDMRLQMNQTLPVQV
# [13] = target: T3, Ephrin type-B receptor 3 (Homo sapiens); conditions: at 1 µM
# [14] = target: T4, Ephrin type-B receptor 4 (Homo sapiens) (UniProt P54760); conditions: at 0.1 µM
# T4 sequence (whole entry): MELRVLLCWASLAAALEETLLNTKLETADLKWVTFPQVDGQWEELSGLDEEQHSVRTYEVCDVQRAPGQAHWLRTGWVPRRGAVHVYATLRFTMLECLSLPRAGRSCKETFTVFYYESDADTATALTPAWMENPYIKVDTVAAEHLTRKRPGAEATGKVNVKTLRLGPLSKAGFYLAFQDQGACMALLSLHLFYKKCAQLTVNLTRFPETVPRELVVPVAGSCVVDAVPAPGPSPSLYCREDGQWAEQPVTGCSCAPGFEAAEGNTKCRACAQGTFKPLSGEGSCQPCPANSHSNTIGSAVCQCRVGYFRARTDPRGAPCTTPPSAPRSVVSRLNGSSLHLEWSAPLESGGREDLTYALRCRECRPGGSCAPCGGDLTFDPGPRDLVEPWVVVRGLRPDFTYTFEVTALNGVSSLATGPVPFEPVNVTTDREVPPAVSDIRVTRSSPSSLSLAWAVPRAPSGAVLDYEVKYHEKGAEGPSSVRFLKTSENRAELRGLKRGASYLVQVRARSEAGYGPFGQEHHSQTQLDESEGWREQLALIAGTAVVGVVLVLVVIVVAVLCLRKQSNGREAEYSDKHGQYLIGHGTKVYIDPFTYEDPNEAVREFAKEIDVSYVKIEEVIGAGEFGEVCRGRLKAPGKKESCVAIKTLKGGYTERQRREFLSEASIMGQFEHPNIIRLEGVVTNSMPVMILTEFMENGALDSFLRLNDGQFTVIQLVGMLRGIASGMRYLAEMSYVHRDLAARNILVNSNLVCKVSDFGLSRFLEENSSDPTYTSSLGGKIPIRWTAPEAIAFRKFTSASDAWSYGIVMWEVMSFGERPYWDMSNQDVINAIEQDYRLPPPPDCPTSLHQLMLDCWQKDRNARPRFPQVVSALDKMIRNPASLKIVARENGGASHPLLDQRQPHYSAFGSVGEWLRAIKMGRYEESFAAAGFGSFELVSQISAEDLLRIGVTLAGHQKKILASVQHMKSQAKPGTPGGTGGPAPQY
# [15] = target: T4, Ephrin type-B receptor 4 (Homo sapiens); conditions: at 1 µM
# [16] = target: Receptor tyrosine-protein kinase erbB-2 (Homo sapiens) (UniProt P04626); conditions: at 0.1 µM
# [17] = target: Receptor tyrosine-protein kinase erbB-2 (Homo sapiens) (UniProt P04626); conditions: at 1 µM
# [18] = target: Receptor tyrosine-protein kinase erbB-4 (Homo sapiens) (UniProt Q15303); conditions: at 0.1 µM
# Receptor tyrosine-protein kinase erbB-4 (Homo sapiens), sequence (Q15303 whole entry): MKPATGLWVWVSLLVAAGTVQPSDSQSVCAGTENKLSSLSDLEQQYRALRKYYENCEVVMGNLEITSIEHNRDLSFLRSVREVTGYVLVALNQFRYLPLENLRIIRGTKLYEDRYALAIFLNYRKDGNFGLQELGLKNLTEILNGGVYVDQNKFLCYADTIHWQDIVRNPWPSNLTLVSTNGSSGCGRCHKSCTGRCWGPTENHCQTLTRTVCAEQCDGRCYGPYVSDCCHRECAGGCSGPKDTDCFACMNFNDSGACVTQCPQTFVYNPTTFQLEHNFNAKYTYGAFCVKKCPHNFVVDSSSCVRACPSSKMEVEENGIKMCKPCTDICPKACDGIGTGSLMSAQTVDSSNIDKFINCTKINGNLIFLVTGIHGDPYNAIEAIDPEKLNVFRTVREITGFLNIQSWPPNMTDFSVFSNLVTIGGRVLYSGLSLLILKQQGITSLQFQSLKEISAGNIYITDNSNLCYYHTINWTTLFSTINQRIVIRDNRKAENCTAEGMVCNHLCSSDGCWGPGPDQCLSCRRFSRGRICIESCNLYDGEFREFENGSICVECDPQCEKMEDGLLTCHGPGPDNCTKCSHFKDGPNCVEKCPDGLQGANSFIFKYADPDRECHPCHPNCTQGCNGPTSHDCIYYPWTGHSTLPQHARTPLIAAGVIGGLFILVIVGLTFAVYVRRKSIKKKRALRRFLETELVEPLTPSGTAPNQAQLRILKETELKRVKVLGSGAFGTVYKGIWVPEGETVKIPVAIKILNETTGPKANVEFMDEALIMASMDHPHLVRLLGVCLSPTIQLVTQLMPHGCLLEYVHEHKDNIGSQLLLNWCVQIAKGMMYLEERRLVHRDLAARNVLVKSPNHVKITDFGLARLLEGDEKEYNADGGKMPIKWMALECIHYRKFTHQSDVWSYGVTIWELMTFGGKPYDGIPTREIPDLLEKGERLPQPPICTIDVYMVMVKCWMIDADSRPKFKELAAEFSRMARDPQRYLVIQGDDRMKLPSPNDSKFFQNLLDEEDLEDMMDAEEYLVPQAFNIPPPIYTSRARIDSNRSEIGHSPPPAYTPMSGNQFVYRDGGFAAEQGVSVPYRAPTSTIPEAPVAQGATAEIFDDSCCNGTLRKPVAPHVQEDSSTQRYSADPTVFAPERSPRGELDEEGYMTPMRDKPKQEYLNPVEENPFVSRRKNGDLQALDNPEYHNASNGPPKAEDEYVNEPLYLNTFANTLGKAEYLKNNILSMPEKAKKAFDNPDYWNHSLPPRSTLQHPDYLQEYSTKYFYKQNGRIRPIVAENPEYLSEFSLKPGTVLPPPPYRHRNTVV
# [19] = target: Receptor tyrosine-protein kinase erbB-4 (Homo sapiens) (UniProt Q15303); conditions: at 1 µM
# [20] = target: Tyrosine-protein kinase Fer (Homo sapiens) (UniProt P16591); conditions: at 0.1 µM;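 further: reported figures are averaged percent inhibition of FER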
# Epidermal growth factor receptor (Homo sapiens), P00533 [T790M], sequence (P00533 whole entry T790M): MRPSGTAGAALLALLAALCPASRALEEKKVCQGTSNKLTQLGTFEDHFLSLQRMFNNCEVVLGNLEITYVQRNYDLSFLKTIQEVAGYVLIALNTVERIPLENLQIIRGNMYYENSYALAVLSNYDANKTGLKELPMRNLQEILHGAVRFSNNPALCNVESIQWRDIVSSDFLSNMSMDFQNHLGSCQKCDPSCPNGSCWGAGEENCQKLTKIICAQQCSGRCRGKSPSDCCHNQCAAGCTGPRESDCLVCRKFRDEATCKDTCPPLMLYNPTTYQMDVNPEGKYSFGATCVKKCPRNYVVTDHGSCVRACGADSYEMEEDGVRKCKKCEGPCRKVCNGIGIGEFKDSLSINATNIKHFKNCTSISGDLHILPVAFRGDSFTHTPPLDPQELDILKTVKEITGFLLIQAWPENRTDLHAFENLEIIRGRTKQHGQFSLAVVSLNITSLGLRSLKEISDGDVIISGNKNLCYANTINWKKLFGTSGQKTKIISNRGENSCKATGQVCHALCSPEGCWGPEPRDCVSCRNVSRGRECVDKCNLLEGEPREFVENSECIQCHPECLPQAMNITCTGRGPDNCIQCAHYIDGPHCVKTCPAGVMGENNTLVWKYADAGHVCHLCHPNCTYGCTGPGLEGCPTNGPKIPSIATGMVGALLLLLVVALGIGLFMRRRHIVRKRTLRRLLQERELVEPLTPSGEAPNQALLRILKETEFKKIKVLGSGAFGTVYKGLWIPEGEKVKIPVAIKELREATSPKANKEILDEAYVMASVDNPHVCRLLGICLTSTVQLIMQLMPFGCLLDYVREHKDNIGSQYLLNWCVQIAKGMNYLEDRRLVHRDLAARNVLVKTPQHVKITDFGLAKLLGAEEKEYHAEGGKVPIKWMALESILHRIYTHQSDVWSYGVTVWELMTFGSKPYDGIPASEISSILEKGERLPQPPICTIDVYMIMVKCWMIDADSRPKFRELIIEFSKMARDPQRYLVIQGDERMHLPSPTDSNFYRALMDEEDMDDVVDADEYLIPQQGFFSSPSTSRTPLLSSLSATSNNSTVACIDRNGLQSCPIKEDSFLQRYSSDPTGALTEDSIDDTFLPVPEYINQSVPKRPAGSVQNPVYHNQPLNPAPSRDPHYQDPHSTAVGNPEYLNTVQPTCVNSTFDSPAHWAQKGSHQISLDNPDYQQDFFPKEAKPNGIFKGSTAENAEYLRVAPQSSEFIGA
# Epidermal growth factor receptor (Homo sapiens), P00533 [L858R,T790M], sequence (P00533 whole entry T790M/L858R, looked up): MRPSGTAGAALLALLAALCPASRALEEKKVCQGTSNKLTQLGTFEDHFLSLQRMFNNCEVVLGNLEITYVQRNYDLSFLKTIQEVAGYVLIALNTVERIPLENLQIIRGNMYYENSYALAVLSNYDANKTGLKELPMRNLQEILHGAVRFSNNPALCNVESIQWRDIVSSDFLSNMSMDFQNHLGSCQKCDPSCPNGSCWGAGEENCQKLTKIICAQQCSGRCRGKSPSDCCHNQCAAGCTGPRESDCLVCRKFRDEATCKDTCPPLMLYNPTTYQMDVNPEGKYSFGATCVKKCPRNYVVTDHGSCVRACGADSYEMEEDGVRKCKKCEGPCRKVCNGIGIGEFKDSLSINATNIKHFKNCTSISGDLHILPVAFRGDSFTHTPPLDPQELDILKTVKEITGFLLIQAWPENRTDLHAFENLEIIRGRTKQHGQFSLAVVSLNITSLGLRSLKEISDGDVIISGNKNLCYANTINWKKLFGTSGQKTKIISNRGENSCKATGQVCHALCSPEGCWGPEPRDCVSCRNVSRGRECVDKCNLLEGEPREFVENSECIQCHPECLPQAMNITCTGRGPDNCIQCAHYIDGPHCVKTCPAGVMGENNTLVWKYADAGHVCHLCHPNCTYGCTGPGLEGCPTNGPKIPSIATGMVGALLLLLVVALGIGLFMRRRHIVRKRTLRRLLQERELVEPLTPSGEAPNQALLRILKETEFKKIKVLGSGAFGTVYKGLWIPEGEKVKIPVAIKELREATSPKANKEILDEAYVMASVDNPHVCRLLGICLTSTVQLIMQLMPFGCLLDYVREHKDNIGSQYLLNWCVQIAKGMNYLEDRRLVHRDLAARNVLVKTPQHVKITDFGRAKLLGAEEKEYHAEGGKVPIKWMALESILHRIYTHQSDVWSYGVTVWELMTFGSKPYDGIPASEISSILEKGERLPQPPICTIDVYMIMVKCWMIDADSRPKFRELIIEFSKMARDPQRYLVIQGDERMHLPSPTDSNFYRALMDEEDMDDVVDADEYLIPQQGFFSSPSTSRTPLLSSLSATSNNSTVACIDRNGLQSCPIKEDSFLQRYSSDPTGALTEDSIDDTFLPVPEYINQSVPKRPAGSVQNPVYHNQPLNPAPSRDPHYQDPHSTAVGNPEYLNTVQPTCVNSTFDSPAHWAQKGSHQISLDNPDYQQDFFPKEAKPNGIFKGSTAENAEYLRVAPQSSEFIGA
SMILES,inhibition [1],inhibition [2],inhibition [3],inhibition [4],inhibition [5],inhibition [6],inhibition [7],inhibition [8],inhibition [9],inhibition [10],inhibition [11],inhibition [12],inhibition [13],inhibition [14],inhibition [15],inhibition [16],inhibition [17],inhibition [18],inhibition [19],inhibition [20]
O=C1Nc2ccc(C(=O)c3ccco3)cc2C1=Cc1cc(Cl)c(O)c(Cl)c1,1.86%,1.63%,4.94%,-2.48%,-0.21%,2.92%,6.1%,8.25%,14.3%,10.7%,15%,4.56%,5.53%,3.11%,2.52%,0.77%,4.54%,12.2%,15.8%,2.31%
COc1cccc(-n2ncc3c(N/N=C/c4cccc(F)c4)ncnc32)c1,0.45%,-0.32%,2.54%,-6.37%,-5.64%,-1.03%,-0.95%,4.81%,2.57%,3.17%,4.03%,0.95%,-0.77%,-0.91%,0.63%,1.57%,-0.99%,1.08%,2.68%,2.76%
CN1CCC(C(=O)Nc2n[nH]c3nnc(-c4ccccc4)cc23)CC1,4.1%,-2.57%,4.67%,1.84%,2.09%,4.03%,2.66%,8.03%,8.45%,4.92%,3.41%,6.23%,4.08%,2.18%,1.12%,5.08%,14.2%,17.7%,24.2%,3.91%
CC(=O)Nc1cccc(C#Cc2cncnc2Nc2ccc(OCc3cccc(F)c3)c(Cl)c2)n1,9.1%,-2.43%,3.75%,2.75%,1.53%,0.44%,0.58%,1.13%,5.16%,-1.46%,4.49%,-4.13%,-1.83%,-0.8%,0.82%,1.84%,0.35%,18.5%,62.8%,-0.09%
COc1cc2ncn(-c3cc(OCc4ccccc4C(F)(F)F)c(C(N)=O)s3)c2cc1OC,1.9%,3.32%,4.7%,-0.41%,3.23%,-0.35%,7.13%,11.3%,23.3%,14.9%,17.3%,1.32%,0.77%,0.05%,1.61%,3.56%,4.42%,3.59%,11.8%,3.4%
CC1=C(C(=O)Nc2ccc3[nH]ncc3c2)C(c2ccc(Cl)c(Cl)c2)CC(=O)N1 (configuration not stated),0.85%,2.39%,12.1%,-0.63%,0.57%,3.06%,2.8%,6.53%,4.28%,7.7%,12.5%,3.28%,2.88%,1.18%,1.59%,0.3%,0.63%,8.29%,17.8%,1.45%
Fc1cccc(COc2ccc(Nc3ncnc4sc(-c5cccs5)cc34)cc2Cl)c1,,,,-3.04%,-2.75%,-3.5%,-1.54%,-0.88%,2.82%,5.23%,2.33%,0.38%,2.19%,1.37%,1.29%,1.07%,3.46%,5.25%,31.8%,5.4%
